{"source": "PubChem BioAssay (NCATS)", "note": "Records with an inconclusive call do not appear. Active and inactive are the calls of the source. The call rests on the fitted dose curve; in most records, active means well fitted cell-killing curve with a large enough effect; inconclusive means small, poorly fitted or top-dose-only effect; inactive means flat fitted curve, though single readings scatter. On the % scale 0 is the no-effect control and ±100 the full control effect.", "data": [{"assay": "Cell Viability - LYMP2-008 (AID 980);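 further: cells exposed to compound for 24 h at 37 °C; nearly all actives have a fitted effect of over 60% in size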", "conditions": "LYMP2-008 lymphoblastoid cell viability, qHTS; series mostly up to 92.2 µM; activity change, negative = cytotoxicity: at the top concentration", "source_text": "NIH Chemical Genomics Center [NCGC]\nNIH Molecular Libraries Screening Centers Network [MLSCN]\nNational Institutes of Environmental Health Sciences [NIEHS]\nNational Toxicology Program [NTP]\nWe have developed a 1536-well cell-based assay for quantitative high throughput screening (qHTS) against a number of cell lines to determine in vitro cytotoxicity of small molecules. This particular assay uses a human lymphoblastoid cell line (LYMP2-008) purchased from Coriell Institute for Medical Research.\nNCGC Assay Protocol Summary:\nThe CellTiter-Glo luminescent cell viability assay (Promega) is a homogeneous method to measure the number of viable cells in culture. The end point readout of this assay is based on quantitation of intracellular ATP, an indicator of metabolic activity, using the luciferase reaction. Luciferase catalyzes the oxidation of beetle Luciferin to oxyluciferin and light in the presence of ATP. The luminescent signal is proportional to amount of ATP present.\nUsing the CellTiter-Glo luminescent cell viability assay, the amount of cellular ATP was measured in the lymphoblastoid cell line with complete culture medium following compound treatment for 24 hours. The assay was performed in opaque white Kalypsys 1536-well plates. In the screen, tetraoctylammonium bromide was used as positive control. Library compounds were measured for their ability to cause acute toxicity in the cell line, as reflected by a decrease in intracellular ATP levels, in a concentration-dependent manner. […] AC50 values were determined from concentration-response data modeled with the standard Hill equation.\nqHTS protocol for CellTiter Glo lymphoblastoid cellular assay\n[Step] [Parameter] [Value] [Description]\n1. Reagent; 5 uL; 2500 lymphoblastoid cells/well\n2. Time; 5 hr; 37 C incubation\n4. Controls; 23 nL; Tetraoctylammonium bromide 6.4pM to 92 uM\n5. Time; 24 hr; 37 C incubation\n6. Reagent; 5 uL; CellTiter Glo reagent\n7. Time; 30 min; Room Temperature\n8. Detection; Luminescence; Viewlux plate reader\nKeywords: cell viability, cytotoxicity, lymphoblastoid cell line, luminescence, NTPHTS, NTPHTS_NCGC, NIEHS, DSSTox, MLSMR, MLSCN, NIH Roadmap, qHTS, NCGC", "values": [{"smiles": "Cc1cccc(Br)c1", "activity change, negative = cytotoxicity": "-17.9% (inactive)"}, {"smiles": "NC(=O)NC(N)=O", "activity change, negative = cytotoxicity": "-6.64% (inactive)"}, {"smiles": "Cc1cccc2ccccc12", "activity change, negative = cytotoxicity": "-4.88% (inactive)"}, {"smiles": "O=Cc1ccc(Cl)cc1", "activity change, negative = cytotoxicity": "-0.0121% (inactive)"}, {"smiles": "Cc1ccccc1C(=O)O", "activity change, negative = cytotoxicity": "-0.2% (inactive)"}, {"smiles": "CCN(C(=O)N(CC)c1ccccc1)c1ccccc1", "activity change, negative = cytotoxicity": "-12.5% (inactive)"}, {"smiles": "O=[N+]([O-])c1cc(C(F)(F)F)ccc1Cl", "activity change, negative = cytotoxicity": "-4.49% (inactive)"}, {"smiles": "COC(=O)CC#N", "activity change, negative = cytotoxicity": "5.58% (inactive)"}, {"smiles": "CCCCC(C=O)CC", "note": "(stereo not given)", "activity change, negative = cytotoxicity": "-1.62% (inactive)"}, {"smiles": "COc1cccc(N)c1", "activity change, negative = cytotoxicity": "-7.45% (inactive)"}, {"smiles": "O=CNc1ccccc1", "activity change, negative = cytotoxicity": "-1.3% (inactive)"}, {"smiles": "Nc1cccc2c(=O)[nH][nH]c(=O)c12", "activity change, negative = cytotoxicity": "-5.08% (inactive)"}, {"smiles": "CC(=O)c1ccccn1", "activity change, negative = cytotoxicity": "-9.71% (inactive)"}, {"smiles": "Nc1cccc(O)c1", "activity change, negative = cytotoxicity": "-3.6% (inactive)"}, {"smiles": "CCCCCNCCCCC", "activity change, negative = cytotoxicity": "-10.2% (inactive)"}, {"smiles": "CN(C)CCCNCCCN", "activity change, negative = cytotoxicity": "-4% (inactive)"}, {"smiles": "Nc1ccc(Cl)cc1[N+](=O)[O-]", "activity change, negative = cytotoxicity": "-1.73% (inactive)"}, {"smiles": "Nc1cccc([N+](=O)[O-])c1", "activity change, negative = cytotoxicity": "-3.51% (inactive)"}, {"smiles": "Cc1ccc(C)o1", "activity change, negative = cytotoxicity": "-17.1% (inactive)"}, {"smiles": "Nc1cccc(C(F)(F)F)c1", "activity change, negative = cytotoxicity": "-2.62% (inactive)"}, {"smiles": "Cc1ccc(Cl)cc1", "activity change, negative = cytotoxicity": "-7.49% (inactive)"}, {"smiles": "Oc1c(Cl)ccc(Cl)c1Cl", "activity change, negative = cytotoxicity": "4.49% (inactive)"}, {"smiles": "CNc1ccc([N+](=O)[O-])cc1", "activity change, negative = cytotoxicity": "2.19% (inactive)"}, {"smiles": "CC(C)(C)c1ccc(OCC2CO2)cc1", "note": "(stereo not given)", "activity change, negative = cytotoxicity": "-12.2% (inactive)"}, {"smiles": "Nc1cc(Cl)c(N)c(Cl)c1", "activity change, negative = cytotoxicity": "-9.83% (inactive)"}, {"smiles": "COc1ccc(N)c(C)c1", "activity change, negative = cytotoxicity": "-4.24% (inactive)"}, {"smiles": "CC(=O)OCCC(C)C", "activity change, negative = cytotoxicity": "-2.97% (inactive)"}, {"smiles": "CC(C)CCOC(=O)/C=C/c1ccccc1", "activity change, negative = cytotoxicity": "-6.48% (inactive)"}, {"smiles": "Nc1nc(CC(=O)O)cs1", "activity change, negative = cytotoxicity": "-0.756% (inactive)"}, {"smiles": "CC(C)C(C)C", "activity change, negative = cytotoxicity": "0.308% (inactive)"}, {"smiles": "O=C1OC(=O)c2cc([N+](=O)[O-])ccc21", "activity change, negative = cytotoxicity": "-6.83% (inactive)"}, {"smiles": "NCCCCCCN", "activity change, negative = cytotoxicity": "2.8% (inactive)"}, {"smiles": "CC(C)Nc1ccccc1", "activity change, negative = cytotoxicity": "-5.38% (inactive)"}, {"smiles": "O=[N+]([O-])c1ccc(Cl)cc1Cl", "activity change, negative = cytotoxicity": "-0.975% (inactive)"}, {"smiles": "O=C1CCCCC1", "activity change, negative = cytotoxicity": "-17.8% (inactive)"}, {"smiles": "CCCCOCCOCCSC#N", "activity change, negative = cytotoxicity": "-5.87% (inactive)"}, {"smiles": "Cc1cc(C)cc(N)c1", "activity change, negative = cytotoxicity": "-0.372% (inactive)"}, {"smiles": "CC(=C/C=C/C(C)=C/C=C/C=C(C)/C=C/C=C(C)/C=C/C(=O)O)/C=C/C(=O)O", "activity change, negative = cytotoxicity": "-12.5% (inactive)"}, {"smiles": "CCCCC(CC)CNCC(CC)CCCC", "note": "(stereo not given)", "activity change, negative = cytotoxicity": "-4.46% (inactive)"}, {"smiles": "Fc1ccccc1", "activity change, negative = cytotoxicity": "10.9% (inactive)"}]}]}
